Reference: PubChem BioAssay (NCATS)
Results filed as inconclusive are left out. Calls of active or inactive are those of the source. Unless noted, calls follow the shape of the dose curve; as a rule, active = well fitted curve in the direction sought with a large enough effect; inconclusive = small, poorly fitted or top-dose-only effect, or another doubt; inactive = no such curve, though single readings can be large; an effect the other way counts as inactive or inconclusive.

Tests used:
[1] = biological target: Cytochrome P450 1A2 (Homo sapiens) (UniProt P05177); assay: p450-cyp1a2 (AID 410; calls by dose curve;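 also: -100% = full effect of reference inhibitor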)
Cytochrome P450 1A2 (Homo sapiens), sequence (P05177 whole entry, looked up): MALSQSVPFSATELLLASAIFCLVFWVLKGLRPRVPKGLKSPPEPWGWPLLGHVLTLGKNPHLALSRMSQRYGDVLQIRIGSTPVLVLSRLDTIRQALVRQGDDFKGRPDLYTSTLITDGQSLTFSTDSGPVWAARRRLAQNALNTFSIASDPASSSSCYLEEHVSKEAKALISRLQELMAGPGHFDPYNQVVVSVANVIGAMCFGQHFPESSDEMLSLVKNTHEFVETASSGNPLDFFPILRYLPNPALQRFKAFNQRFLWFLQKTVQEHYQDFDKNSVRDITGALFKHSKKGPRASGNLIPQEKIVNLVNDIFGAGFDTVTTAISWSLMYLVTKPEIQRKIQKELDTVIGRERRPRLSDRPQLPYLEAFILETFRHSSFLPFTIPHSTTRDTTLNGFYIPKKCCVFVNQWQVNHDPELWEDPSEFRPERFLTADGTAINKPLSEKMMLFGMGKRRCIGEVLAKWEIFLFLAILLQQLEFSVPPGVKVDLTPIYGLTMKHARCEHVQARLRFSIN
Outline: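 Read-out is luminescence from luciferin produced by CYP1A2 demethylation of Luciferin-ME (100uM, at Km). Detection reagent stopped the 60 min NADPH-dependent reaction; signals were normalized to 57 uM furafylline.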

[2] = NFAT Signaling Pathway (AID 444; active = well fitted curve in either direction with a large enough effect, not every such curve was filed as active;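 also: carbachol stimulus at about its EC50 of 1 µM final; % is scaled to controls: 0 for no effect and ±100 for the full control effect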); settings: Jurkat NFAT-bla M1, carbachol, beta-lactamase ratio, 5 h; at 17.2 µM (top of the series) unless noted
Outline: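 Jurkat cells carrying an NFAT-driven β-lactamase reporter and co-transfected muscarinic M1 receptor were treated with compound plus carbachol (1 uM final, an EC50 level) for 5 h at 37 °C. CCF4 loading followed for 1 h at RT; 460/530 nm ratio gave %activity.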

[3] = Stat Signaling Pathway (AID 446; active = well fitted curve in either direction with a large enough effect, not every such curve was filed as active;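 also: ME-180 cervical cancer cells given 40 pM IL-6 alongside compound; SIE-controlled beta-lactamase reporter measured as 460/530 nm FRET emission ratio; % is scaled to controls: 0 for no effect and ±100 for the full control effect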); settings: ME-180 (cervical carcinoma) SIE beta-lactamase reporter, IL-6 stimulated, 5 h; at 17.2 µM (top of the series) unless noted
Outline: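 FRET read-out (405 nm excitation, 460/530 nm emission) of a beta-lactamase reporter under a STAT-inducible element in ME-180 cervical carcinoma cells. Cells with compound receive 40 pM IL-6 for 5 h. Values are normalised to AC90 stimulation and AC90 JAK-inhibitor controls.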

[4] = biological target: Glucocorticoid receptor (Homo sapiens) (UniProt P04150); assay: GR-GFP Redistribution (AID 450;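 active = compounds whose dose series gives a full or clear partial fitted curve of increased nuclear translocation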; also: potency is read from the fitted curve at half-maximal effect)
Glucocorticoid receptor (Homo sapiens), sequence (P04150 whole entry, looked up, the tested form may be a part): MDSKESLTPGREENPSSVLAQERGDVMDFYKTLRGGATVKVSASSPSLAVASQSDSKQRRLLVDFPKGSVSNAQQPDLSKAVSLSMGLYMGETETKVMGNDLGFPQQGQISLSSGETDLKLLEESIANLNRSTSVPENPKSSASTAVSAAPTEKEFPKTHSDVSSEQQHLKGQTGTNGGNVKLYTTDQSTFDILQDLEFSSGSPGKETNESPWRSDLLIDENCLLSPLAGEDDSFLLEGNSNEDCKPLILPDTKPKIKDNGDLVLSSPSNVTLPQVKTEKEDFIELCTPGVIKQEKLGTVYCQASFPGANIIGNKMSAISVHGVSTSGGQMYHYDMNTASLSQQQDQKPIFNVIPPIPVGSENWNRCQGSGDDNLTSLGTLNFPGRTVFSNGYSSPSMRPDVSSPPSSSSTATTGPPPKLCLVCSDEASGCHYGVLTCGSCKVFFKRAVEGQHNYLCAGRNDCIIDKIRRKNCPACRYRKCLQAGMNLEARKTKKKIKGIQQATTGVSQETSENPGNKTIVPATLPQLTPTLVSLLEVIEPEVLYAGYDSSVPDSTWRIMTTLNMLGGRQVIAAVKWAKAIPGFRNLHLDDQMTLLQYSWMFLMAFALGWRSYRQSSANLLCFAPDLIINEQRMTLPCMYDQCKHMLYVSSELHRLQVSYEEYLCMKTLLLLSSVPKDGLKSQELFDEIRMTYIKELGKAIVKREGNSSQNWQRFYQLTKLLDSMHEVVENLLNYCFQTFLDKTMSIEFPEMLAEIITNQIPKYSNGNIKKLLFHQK

[5] = biological target: Glucocorticoid receptor (Homo sapiens) (UniProt P04150); assay: GR-EFC Redistribution (AID 451; calls by dose curve; also: potency is read from the fitted curve at half-maximal effect); settings: CHO-K1 GR-EFC translocation, beta-gal luminescence, 2 h
Outline: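 CHO-K1 cells stably expressing nuclear-localized β-gal enzyme acceptor and GR fused C-terminally to the enzyme donor fragment; ligand-driven nuclear translocation restores β-gal by complementation. Compounds titrated up to 46 uM final, 2 h at 37 °C; luminescence read.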

[6] = biological target: Mitogen-activated protein kinase 10 (Mus musculus) (UniProt Q61831); assay: JNK3 AlphaScreen Assay (AID 530; active = well fitted curve in either direction with a large enough effect, not every such curve was filed as active;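 also: kinase came from lysate of stimulated human HepG2 cells; signal reports phosphorylation of biotinylated GST-cJun 1-79 at Ser73 with 10 µM ATP; % is scaled to controls: 0 for no effect and ±100 for the full control effect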)
Outline: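 Biotinylated GST-cJun(1-79) served as substrate for JNK3 in HepG2 lysates stimulated with IL-1beta and TNF-alpha. ATP was 10 uM final, pH 7.6. Ser73 phosphorylation was quantified by AlphaScreen (680 nm excitation).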

[7] = biological target: 3',5'-cyclic-AMP phosphodiesterase 4B (Homo sapiens) (UniProt Q07343); assay: qHTS Assay for Inhibitors of PDE-IV (AID 607; active = well fitted activation curve with a large enough effect in the main read-out, with a control signal flat, not every such curve was filed as active; also: % of control where 0% means no effect)
3',5'-cyclic-AMP phosphodiesterase 4B (Homo sapiens), sequence (Q07343 whole entry, looked up): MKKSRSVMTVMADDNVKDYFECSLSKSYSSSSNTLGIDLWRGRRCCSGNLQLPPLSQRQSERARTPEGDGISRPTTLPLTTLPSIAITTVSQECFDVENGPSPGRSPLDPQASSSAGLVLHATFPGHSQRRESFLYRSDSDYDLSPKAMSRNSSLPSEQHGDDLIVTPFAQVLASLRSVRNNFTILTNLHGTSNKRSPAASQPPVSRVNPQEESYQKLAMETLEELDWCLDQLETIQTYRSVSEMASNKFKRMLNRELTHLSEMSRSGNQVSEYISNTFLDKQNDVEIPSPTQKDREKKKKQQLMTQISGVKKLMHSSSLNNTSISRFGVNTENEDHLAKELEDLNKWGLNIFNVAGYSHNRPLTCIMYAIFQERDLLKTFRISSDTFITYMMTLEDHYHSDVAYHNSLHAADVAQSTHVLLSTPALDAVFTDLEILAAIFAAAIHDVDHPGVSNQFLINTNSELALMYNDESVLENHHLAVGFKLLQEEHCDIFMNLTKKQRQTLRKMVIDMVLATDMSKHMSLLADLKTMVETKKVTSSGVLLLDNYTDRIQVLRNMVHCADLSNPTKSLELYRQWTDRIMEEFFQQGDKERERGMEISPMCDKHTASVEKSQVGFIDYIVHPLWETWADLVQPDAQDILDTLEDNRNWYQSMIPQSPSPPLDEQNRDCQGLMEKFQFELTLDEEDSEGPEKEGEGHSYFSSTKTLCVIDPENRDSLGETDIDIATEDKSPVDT
Outline: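 Cell-based read-out of cAMP via a modified cyclic nucleotide-gated channel and membrane potential dye (535/590 nm) in HEK293 cells expressing PDE4 endogenously. Compounds tested up to 22.9 uM final; 100 uM RO 20-1724 reference.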

[8] = biological target: ATP-dependent 6-phosphofructokinase (Trypanosoma brucei brucei) (UniProt O15648); assay: qHTS Assay to Find Inhibitors of T. brucei phosphofructokinase: hit validation (AID 492961);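 also: luminescence reports ADP formed as PFK phosphorylates fructose-6-phosphate with ATP; % is scaled to controls: 0 for no effect and ±100 for the full control effect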
ATP-dependent 6-phosphofructokinase (Trypanosoma brucei brucei), sequence (O15648 whole entry, looked up): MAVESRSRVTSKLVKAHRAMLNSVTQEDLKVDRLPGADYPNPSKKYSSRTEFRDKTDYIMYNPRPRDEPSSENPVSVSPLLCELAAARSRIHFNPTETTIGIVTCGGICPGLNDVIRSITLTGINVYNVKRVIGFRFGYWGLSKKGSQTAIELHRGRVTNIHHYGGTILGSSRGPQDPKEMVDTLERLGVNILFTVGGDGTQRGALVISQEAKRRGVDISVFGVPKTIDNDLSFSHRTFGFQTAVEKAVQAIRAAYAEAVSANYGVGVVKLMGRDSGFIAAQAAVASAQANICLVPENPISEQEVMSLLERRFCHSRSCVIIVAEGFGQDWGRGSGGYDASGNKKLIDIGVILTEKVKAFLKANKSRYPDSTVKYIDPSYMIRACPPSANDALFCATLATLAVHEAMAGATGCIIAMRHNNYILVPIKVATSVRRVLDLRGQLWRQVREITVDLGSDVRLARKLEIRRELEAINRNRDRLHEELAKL
Outline: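 Percent activity derived from corrected luminescence, normalized between 0x and 1x enzyme controls, then fitted to concentration-response curves. Conditions: 1.25 nM PFK, 0.1 mM ATP, 0.5 mM F6P, 45 min RT.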

[9] = S16 Schwann cell PMP22 intronic element firefly luciferase assay (AID 624032); also: potency is read from the fitted curve at half-maximal effect; nearly all actives have a fitted effect of over 30% in size
Outline: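 Rat S16 Schwann cells stably carrying a PMP22 intronic element-driven Fluc reporter were seeded overnight, then exposed to compounds for 24 h at 37 °C. Luminescence was normalized to PTC124 (positive control) and DMSO (0% activity).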

[10] = qHTS profiling for inhibitors of Plasmodium falciparum proliferation (AID 504749); also: potency is read from the fitted curve at half-maximal effect; nearly all actives have a fitted effect of over 60% in size; settings: P. falciparum in erythrocytes, SYBR Green DNA, 72 h
Outline: (§1)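 Fluorescence of SYBR Green-bound parasite DNA, read at 485/535 nm, served as the growth measure. Infected erythrocytes were cultured with compound 72 h; artemisinin (0.29 uM) and DMSO wells defined the normalization range.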

[11] = test system: 3D7; assay: as above; settings: P. falciparum in erythrocytes, SYBR Green DNA, 72 h; series mostly up to 28.7 µM
Outline: as §1

[12] = test system: 7G8; assay: as above; settings: P. falciparum in erythrocytes, SYBR Green DNA, 72 h; series mostly up to 28.7 µM
Outline: as §1

[13] = test system: AA1029; assay: as above; settings: P. falciparum in erythrocytes, SYBR Green DNA, 72 h; series mostly up to 28.7 µM
Outline: as §1

[14] = test system: AS120; assay: as above; settings: P. falciparum in erythrocytes, SYBR Green DNA, 72 h; series mostly up to 28.7 µM
Outline: as §1

[15] = test system: ATS189; assay: as above; settings: P. falciparum in erythrocytes, SYBR Green DNA, 72 h; series mostly up to 28.7 µM
Outline: as §1

[16] = test system: ATS95; assay: as above; settings: P. falciparum in erythrocytes, SYBR Green DNA, 72 h; series mostly up to 28.7 µM
Outline: as §1

[17] = test system: C2A; assay: as above; settings: P. falciparum in erythrocytes, SYBR Green DNA, 72 h; series mostly up to 28.7 µM
Outline: as §1

[18] = test system: CP185; assay: as above; settings: P. falciparum in erythrocytes, SYBR Green DNA, 72 h; series mostly up to 28.7 µM
Outline: as §1

[19] = test system: CP191; assay: as above; settings: P. falciparum in erythrocytes, SYBR Green DNA, 72 h; series mostly up to 28.7 µM
Outline: as §1

[20] = test system: CP192; assay: as above; settings: P. falciparum in erythrocytes, SYBR Green DNA, 72 h; series mostly up to 28.7 µM
Outline: as §1

[21] = test system: CP194; assay: as above; settings: P. falciparum in erythrocytes, SYBR Green DNA, 72 h; series mostly up to 28.7 µM
Outline: as §1

[22] = test system: CP201; assay: as above; settings: P. falciparum in erythrocytes, SYBR Green DNA, 72 h; series mostly up to 28.7 µM
Outline: as §1

[23] = test system: CP203; assay: as above; settings: P. falciparum in erythrocytes, SYBR Green DNA, 72 h; series mostly up to 28.7 µM
Outline: as §1

[24] = test system: CP211; assay: as above; settings: P. falciparum in erythrocytes, SYBR Green DNA, 72 h; series mostly up to 28.7 µM
Outline: as §1

[25] = test system: CP215; assay: as above; settings: P. falciparum in erythrocytes, SYBR Green DNA, 72 h; series mostly up to 28.7 µM
Outline: as §1

[26] = test system: CP217; assay: as above; settings: P. falciparum in erythrocytes, SYBR Green DNA, 72 h; series mostly up to 28.7 µM
Outline: as §1

[27] = test system: CP237; assay: as above; settings: P. falciparum in erythrocytes, SYBR Green DNA, 72 h; series mostly up to 28.7 µM
Outline: as §1

[28] = test system: CP238; assay: as above; settings: P. falciparum in erythrocytes, SYBR Green DNA, 72 h; series mostly up to 28.7 µM
Outline: as §1

[29] = test system: CP247; assay: as above; settings: P. falciparum in erythrocytes, SYBR Green DNA, 72 h; series mostly up to 28.7 µM
Outline: as §1

[30] = test system: CP250; assay: as above; settings: P. falciparum in erythrocytes, SYBR Green DNA, 72 h; series mostly up to 28.7 µM
Outline: as §1

[31] = test system: CP252; assay: as above; settings: P. falciparum in erythrocytes, SYBR Green DNA, 72 h; series mostly up to 28.7 µM
Outline: as §1

[32] = test system: CP256; assay: as above; settings: P. falciparum in erythrocytes, SYBR Green DNA, 72 h; series mostly up to 28.7 µM
Outline: as §1

[33] = test system: CP260; assay: as above; settings: P. falciparum in erythrocytes, SYBR Green DNA, 72 h; series mostly up to 28.7 µM
Outline: as §1

CC[C@]1([C@H]2O[C@@H]([C@@H]3O[C@](O)(CO)[C@@H](C)C[C@H]3C)C[C@H]2C)CC[C@@H]([C@]2(C)CC[C@@]3(C[C@@H](O)[C@@H](C)[C@@H]([C@H](C)[C@H](OC)[C@H](C)C(=O)O)O3)O2)O1
inactive: Potency [1] | activity change, negative = inhibition [2] 20.4% | activity, negative = inhibition [3] -3.04% | Potency [4] > 20600 nM | Potency [5] > 20600 nM | Potency [6] | Potency [7] | Potency [8]
active: Potency [9] 510 nM | Potency ([10]; parasite line A) 25.1 nM | Potency ([10]; parasite line B) 25.1 nM | Potency [11] 25.1 nM | Potency [12] 15.8 nM | Potency [13] 39.8 nM | Potency [14] 22.4 nM | Potency [15] 50.1 nM | Potency [16] 50.1 nM | Potency [17] 28.2 nM | Potency [18] 50.1 nM | Potency [19] 31.6 nM | Potency [20] 33.8 nM | Potency [21] 33.8 nM | Potency [22] 42.6 nM | Potency [23] 23.9 nM | Potency [24] 33.8 nM | Potency [25] 33.8 nM | Potency [26] 39.8 nM | Potency [27] 17.8 nM | Potency [28] 35.5 nM | Potency [29] 31.6 nM | Potency [30] 39.8 nM | Potency [31] 35.5 nM | Potency [32] 50.1 nM | Potency [33] 20 nM
